Measured values taken from PubChem BioAssay AID1159580 (chemical genetic matrix, 2015).
Several values for one entry are separate records, joined by “and”; a condition that tells them apart may be missing. Identical values can stand only once. The whole screen tested about 5,500 compounds, of which about 2,000 (36%) were called active. About 18% were inconclusive and are not listed. No stated cut-off is given here; in the data, active means normalized growth mostly below about 0.91 (no sharp cut-off); inconclusive means no clear call, values can overlap the other calls; inactive means mostly above about 0.92. Some of the results follow.

Assay: chemical genetic growth profiling, strain panel (AID 1159580);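 further: tested at 20 µM; growth read once vehicle control cultures reached saturation at 30 °C; 1 = growth at the plate median or of vehicle wells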
Conditions: growth OD

Measured: normalized growth

C=C1CCC(C2CC(=O)OC2=O)C(=O)CCC2C1CC2(C)C (centres undefined)
inactive: S. cerevisiae deletion strains, locus YAL021C, strain ccr4, stronger effect = lower value 0.991 | S. cerevisiae deletion strains, locus YAL026C, strain drs2, stronger effect = lower value 1 | S. cerevisiae deletion strains, locus YAL030W, strain snc1, stronger effect = lower value 1.01 | S. cerevisiae deletion strains, locus YBL061C, strain skt5, stronger effect = lower value 1 | S. cerevisiae deletion strains, locus YBR009C, strain hhf1, stronger effect = lower value 1 | S. cerevisiae deletion strains, locus YBR021W, strain FUR4, stronger effect = lower value 1 | S. cerevisiae deletion strains, locus YBR023C, strain chs3, stronger effect = lower value 1 | S. cerevisiae deletion strains, locus YBR171W, strain sec66, stronger effect = lower value 1 | S. cerevisiae deletion strains, locus YBR229C, strain ROT2, stronger effect = lower value 1.01 | S. cerevisiae deletion strains, locus YBR231C, strain swc5, stronger effect = lower value 1 | S. cerevisiae deletion strains, locus YBR279W, strain paf1, stronger effect = lower value 1.01 | S. cerevisiae deletion strains, locus YCL011C, strain gbp2, stronger effect = lower value 1 | S. cerevisiae deletion strains, locus YCL016C, strain dcc1, stronger effect = lower value 0.993 | S. cerevisiae deletion strains, locus YCL029C, strain bik1, stronger effect = lower value 1.02 | S. cerevisiae deletion strains, locus YCL069W, strain vba3, stronger effect = lower value 1.02 | S. cerevisiae deletion strains, locus YCR088W, strain abp1, stronger effect = lower value 1.01 | S. cerevisiae deletion strains, locus YDL005C, strain med2, stronger effect = lower value 1.01 | S. cerevisiae deletion strains, locus YDL035C, strain GPR1, stronger effect = lower value 0.995 | S. cerevisiae deletion strains, locus YDL040C, strain nat1, stronger effect = lower value 1.01 | S. cerevisiae deletion strains, locus YDL074C, strain BRE1, stronger effect = lower value 1.03 | S. cerevisiae deletion strains, locus YDL101C, strain DUN1, stronger effect = lower value 1.02 | S. cerevisiae deletion strains, locus YDL134C, strain PPH21, stronger effect = lower value 1.04 | S. cerevisiae deletion strains, locus YDL185W, strain tfp1, stronger effect = lower value 1.02 | S. cerevisiae deletion strains, locus YDL192W, strain arf1, stronger effect = lower value 1.01 | S. cerevisiae deletion strains, locus YDR001C, strain nth1, stronger effect = lower value 1 | S. cerevisiae deletion strains, locus YDR069C, strain doa4, stronger effect = lower value 0.988 | S. cerevisiae deletion strains, locus YDR101C, strain arx1, stronger effect = lower value 0.972 | S. cerevisiae deletion strains, locus YDR137W, strain rgp1, stronger effect = lower value 1.01 | S. cerevisiae deletion strains, locus YDR159W, strain sac3, stronger effect = lower value 0.97 | S. cerevisiae deletion strains, locus YDR162C, strain NBP2, stronger effect = lower value 1 | S. cerevisiae deletion strains, locus YDR195W, strain ref2 0.986 | S. cerevisiae deletion strains, locus YDR297W, strain sur2, stronger effect = lower value 1 | S. cerevisiae deletion strains, locus YDR318W, strain mcm21, stronger effect = lower value 1 | S. cerevisiae deletion strains, locus YDR334W, strain swr1, stronger effect = lower value 1 | S. cerevisiae deletion strains, locus YDR335W, strain msn5, stronger effect = lower value 1.02 | S. cerevisiae deletion strains, locus YDR388W, stronger effect = lower value 1 | S. cerevisiae deletion strains, locus YDR392W, strain spt3, stronger effect = lower value 0.876 | S. cerevisiae deletion strains, locus YDR502C, strain sam2, stronger effect = lower value 1.03 | S. cerevisiae deletion strains, locus YEL003W, strain gim4, stronger effect = lower value 1.01 | S. cerevisiae deletion strains, locus YEL037C, strain rad23, stronger effect = lower value 1.01 | S. cerevisiae deletion strains, locus YEL061C, strain CIN8 (second series), stronger effect = lower value 1.01 | S. cerevisiae deletion strains, locus YER015W, strain faa2, stronger effect = lower value 1.02 | S. cerevisiae deletion strains, locus YER016W, strain bim1, stronger effect = lower value 1 | S. cerevisiae deletion strains, locus YER110C, stronger effect = lower value 1.01 | S. cerevisiae deletion strains, locus YER111C, strain swi4, stronger effect = lower value 1.01 | S. cerevisiae deletion strains, locus YER155C, strain BEM2 (second series), stronger effect = lower value 0.983 | S. cerevisiae deletion strains, locus YER155C, strain BEM2, stronger effect = lower value 1.01 | S. cerevisiae deletion strains, locus YER167W, strain BCK2, stronger effect = lower value 1 | S. cerevisiae deletion strains, locus YFR010W, strain ubp6, stronger effect = lower value 1.01 | S. cerevisiae deletion strains, locus YGL078C, strain dbp3, stronger effect = lower value 1.03 | S. cerevisiae deletion strains, locus YGL086W, strain mad1, stronger effect = lower value 1.01 | S. cerevisiae deletion strains, locus YGL167C, strain pmr1, stronger effect = lower value 1.01 | S. cerevisiae deletion strains, locus YGL173C, strain kem1, stronger effect = lower value 1 | S. cerevisiae deletion strains, locus YGL227W, strain vid30, stronger effect = lower value 1.01 | S. cerevisiae deletion strains, locus YGL240W, strain doc1, stronger effect = lower value 0.987 | S. cerevisiae deletion strains, locus YGL248W, strain PDE1, stronger effect = lower value 1.04 | S. cerevisiae deletion strains, locus YGL253W, strain hxk2, stronger effect = lower value 1.03 | S. cerevisiae deletion strains, locus YGR078C, strain PAC10, stronger effect = lower value 1.04 | S. cerevisiae deletion strains, locus YGR135W, strain pre9, stronger effect = lower value 1.05 | S. cerevisiae deletion strains, locus YGR252W, strain gcn5, stronger effect = lower value 1.09 | S. cerevisiae deletion strains, locus YHR013C, strain ard1, stronger effect = lower value 1.01 | S. cerevisiae deletion strains, locus YHR027C, strain rpn1, stronger effect = lower value 1 | S. cerevisiae deletion strains, locus YHR030C, strain SLT2, stronger effect = lower value 0.975 | S. cerevisiae deletion strains, locus YHR079C, strain IRE1 (second series), stronger effect = lower value 1.01 | S. cerevisiae deletion strains, locus YHR079C, strain IRE1, stronger effect = lower value 0.974 | S. cerevisiae deletion strains, locus YHR094C, strain hxt1, stronger effect = lower value 0.995 | S. cerevisiae deletion strains, locus YHR129C, strain ARP1, stronger effect = lower value 1.02 | S. cerevisiae deletion strains, locus YHR142W, strain chs7, stronger effect = lower value 1.04 | S. cerevisiae deletion strains, locus YHR200W, strain rpn10, stronger effect = lower value 1.03 | S. cerevisiae deletion strains, locus YIL066C, strain RNR3, stronger effect = lower value 1.01 | S. cerevisiae deletion strains, locus YIL073C, strain SPO22, stronger effect = lower value 1.02 | S. cerevisiae deletion strains, locus YIL125W, strain kgd1, stronger effect = lower value 0.98 | S. cerevisiae deletion strains, locus YIR030C, strain dcg1, stronger effect = lower value 1.01 | S. cerevisiae deletion strains, locus YJL092W, strain hpr5, stronger effect = lower value 1.02 | S. cerevisiae deletion strains, locus YJL095W, strain BCK1 (second series), stronger effect = lower value 1 | S. cerevisiae deletion strains, locus YJL095W, strain BCK1, stronger effect = lower value 1.06 and 0.979 | S. cerevisiae deletion strains, locus YJL115W, strain asf1, stronger effect = lower value 0.999 | S. cerevisiae deletion strains, locus YJL129C, strain trk1, stronger effect = lower value 0.989 | S. cerevisiae deletion strains, locus YJL134W, strain LCB3, stronger effect = lower value 0.997 | S. cerevisiae deletion strains, locus YJL154C, strain vps35, stronger effect = lower value 1.02 | S. cerevisiae deletion strains, locus YJL164C, strain tpk1, stronger effect = lower value 1 | S. cerevisiae deletion strains, locus YJL166W, strain qcr8, stronger effect = lower value 1 | S. cerevisiae deletion strains, locus YJL168C, strain set2, stronger effect = lower value 1.02 | S. cerevisiae deletion strains, locus YJL187C, strain SWE1 (second series), stronger effect = lower value 1.04 | S. cerevisiae deletion strains, locus YJR066W, strain TOR1, stronger effect = lower value 0.929 | S. cerevisiae deletion strains, locus YJR075W, strain HOC1, stronger effect = lower value 1.02 | S. cerevisiae deletion strains, locus YKL009W, strain mrt4, stronger effect = lower value 1 | S. cerevisiae deletion strains, locus YKL068W, stronger effect = lower value 1 | S. cerevisiae deletion strains, locus YKL085W, strain MDH1 (second series), stronger effect = lower value 1 | S. cerevisiae deletion strains, locus YKL085W, strain MDH1, stronger effect = lower value 1 | S. cerevisiae deletion strains, locus YKL160W, strain elf1, stronger effect = lower value 1 | S. cerevisiae deletion strains, locus YKR001C, strain vps1, stronger effect = lower value 1 | S. cerevisiae deletion strains, locus YKR026C, strain gcn3, stronger effect = lower value 1.01 | S. cerevisiae deletion strains, locus YKR091W, strain srl3, stronger effect = lower value 1 | S. cerevisiae deletion strains, locus YLL001W, strain dnm1, stronger effect = lower value 1.01 | S. cerevisiae deletion strains, locus YLL026W, stronger effect = lower value 1 | S. cerevisiae deletion strains, locus YLL041C, strain sdh2, stronger effect = lower value 1.01 | S. cerevisiae deletion strains, locus YLR027C, strain aat2, stronger effect = lower value 1.02 | S. cerevisiae deletion strains, locus YLR039C, strain RIC1, stronger effect = lower value 1.04 | S. cerevisiae deletion strains, locus YLR058C, strain SHM2, stronger effect = lower value 1 | S. cerevisiae deletion strains, locus YLR102C, strain apc9, stronger effect = lower value 1.01 | S. cerevisiae deletion strains, locus YLR113W, strain HOG1, stronger effect = lower value 0.946 | S. cerevisiae deletion strains, locus YLR221C, strain rsa3, stronger effect = lower value 0.99 | S. cerevisiae deletion strains, locus YLR258W, strain gsy2, stronger effect = lower value 1.03 | S. cerevisiae deletion strains, locus YLR262C, strain YPT6 (second series), stronger effect = lower value 0.993 | S. cerevisiae deletion strains, locus YLR268W, strain sec22, stronger effect = lower value 0.975 | S. cerevisiae deletion strains, locus YLR320W, strain mms22, stronger effect = lower value 0.999 | S. cerevisiae deletion strains, locus YLR330W, strain CHS5, stronger effect = lower value 1.01 | S. cerevisiae deletion strains, locus YLR342W, strain FKS1, stronger effect = lower value 1 | S. cerevisiae deletion strains, locus YLR357W, strain rsc2, stronger effect = lower value 1.03 | S. cerevisiae deletion strains, locus YLR370C, strain arc18, stronger effect = lower value 1.01 | S. cerevisiae deletion strains, locus YLR371W, strain rom2, stronger effect = lower value 0.997 | S. cerevisiae deletion strains, locus YLR384C, strain iki3, stronger effect = lower value 1.01 | S. cerevisiae deletion strains, locus YLR418C, strain cdc73, stronger effect = lower value 1.09 | S. cerevisiae deletion strains, locus YML016C, strain PPZ1, stronger effect = lower value 1.01 | S. cerevisiae deletion strains, locus YML032C, strain rad52, stronger effect = lower value 0.999 | S. cerevisiae deletion strains, locus YML120C, strain ndi1, stronger effect = lower value 1 | S. cerevisiae deletion strains, locus YML124C, strain tub3, stronger effect = lower value 1 | S. cerevisiae deletion strains, locus YMR058W, strain fet3, stronger effect = lower value 1.02 | S. cerevisiae deletion strains, locus YMR078C, strain ctf18, stronger effect = lower value 1 | S. cerevisiae deletion strains, locus YMR125W, strain sto1, stronger effect = lower value 1 | S. cerevisiae deletion strains, locus YMR129W, stronger effect = lower value 1.01 | S. cerevisiae deletion strains, locus YMR205C, strain PFK2, stronger effect = lower value 0.98 | S. cerevisiae deletion strains, locus YMR223W, strain ubp8, stronger effect = lower value 1.01 | S. cerevisiae deletion strains, locus YMR231W, strain pep5, stronger effect = lower value 0.991 | S. cerevisiae deletion strains, locus YMR263W, strain SAP30, stronger effect = lower value 1.01 | S. cerevisiae deletion strains, locus YMR307W, strain GAS1, stronger effect = lower value 1.06 | S. cerevisiae deletion strains, locus YNL067W, strain RPL9B, stronger effect = lower value 1.02 | S. cerevisiae deletion strains, locus YNL071W, strain lat1, stronger effect = lower value 1.01 | S. cerevisiae deletion strains, locus YNL153C, strain GIM3, stronger effect = lower value 1.03 | S. cerevisiae deletion strains, locus YNL183C, strain NPR1, stronger effect = lower value 0.937 | S. cerevisiae deletion strains, locus YNL209W, strain ssb2, stronger effect = lower value 1 | S. cerevisiae deletion strains, locus YNL233W, strain BNI4, stronger effect = lower value 1.04 | S. cerevisiae deletion strains, locus YNL248C, strain rpa49, stronger effect = lower value 0.928 | S. cerevisiae deletion strains, locus YNL250W, strain rad50, stronger effect = lower value 1.03 | S. cerevisiae deletion strains, locus YNL271C, strain bni1, stronger effect = lower value 1.01 | S. cerevisiae deletion strains, locus YNL298W, strain CLA4, stronger effect = lower value 0.993 | S. cerevisiae deletion strains, locus YNL307C, strain MCK1, stronger effect = lower value 1.01 | S. cerevisiae deletion strains, locus YNL322C, strain KRE1 (second series), stronger effect = lower value 0.989 | S. cerevisiae deletion strains, locus YNR049C, strain mso1, stronger effect = lower value 1.01 | S. cerevisiae deletion strains, locus YNR052C, strain pop2, stronger effect = lower value 1.01 | S. cerevisiae deletion strains, locus YOL012C, strain htz1 0.988 | S. cerevisiae deletion strains, locus YOL147C, strain pex11, stronger effect = lower value 1 | S. cerevisiae deletion strains, locus YOR001W, strain rrp6, stronger effect = lower value 0.976 | S. cerevisiae deletion strains, locus YOR061W, strain CKA2, stronger effect = lower value 0.991 | S. cerevisiae deletion strains, locus YOR069W, strain VPS5, stronger effect = lower value 1.01 | S. cerevisiae deletion strains, locus YOR070C, strain gyp1, stronger effect = lower value 1.02 | S. cerevisiae deletion strains, locus YOR080W, strain dia2, stronger effect = lower value 0.993 | S. cerevisiae deletion strains, locus YOR083W, strain WHI5, stronger effect = lower value 0.997 | S. cerevisiae deletion strains, locus YOR106W, strain vam3, stronger effect = lower value 1.02 | S. cerevisiae deletion strains, locus YOR136W, strain idh2, stronger effect = lower value 1.01 | S. cerevisiae deletion strains, locus YOR144C, strain elg1, stronger effect = lower value 0.996 | S. cerevisiae deletion strains, locus YOR184W, strain ser1, stronger effect = lower value 0.98 | S. cerevisiae deletion strains, locus YOR231W, strain MKK1, stronger effect = lower value 0.964 | S. cerevisiae deletion strains, locus YOR265W, strain rbl2, stronger effect = lower value 0.995 | S. cerevisiae deletion strains, locus YOR270C, strain vph1, stronger effect = lower value 1.01 | S. cerevisiae deletion strains, locus YOR290C, strain snf2, stronger effect = lower value 0.952 | S. cerevisiae deletion strains, locus YOR316C, strain cot1, stronger effect = lower value 1.02 | S. cerevisiae deletion strains, locus YPL051W, strain arl3, stronger effect = lower value 1 | S. cerevisiae deletion strains, locus YPL078C, strain atp4, stronger effect = lower value 1 | S. cerevisiae deletion strains, locus YPL106C, strain sse1, stronger effect = lower value 1 | S. cerevisiae deletion strains, locus YPL240C, strain hsp82, stronger effect = lower value 1 | S. cerevisiae deletion strains, locus YPL256C, strain CLN2, stronger effect = lower value 0.962 | S. cerevisiae deletion strains, locus YPR119W, strain clb2, stronger effect = lower value 1 | S. cerevisiae deletion strains, locus YPR141C, strain kar3, stronger effect = lower value 1 | S. cerevisiae deletion strains, locus YPR163C, strain tif3, stronger effect = lower value 1 | S. cerevisiae deletion strains, locus YPR167C, strain met16, stronger effect = lower value 1 | S. cerevisiae deletion strains, strain wtn01, stronger effect = lower value 0.997 | S. cerevisiae strains, strain wild type, stronger effect = lower value 0.999
